6 molecules from PubChem BioAssay can be followed below.

In experiment [1] the target is Albumin (Bos taurus) (UniProt P02769). In words: bovine serum albumin binders on microarray, profiling panel, artefact control for SMM control protein annotation, biochemical, small-molecule microarray, Alexa647 label, 635/667 nm fluorescence (AID 1118).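 Also: score merges 667 nm emission intensity and signal-to-noise per printed compound spot.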 The settings on record: BSA-A647 binding, fluorescence 635 nm, higher = more signal.
A short description of experiment [2]: small-molecule microarray binders of probe aXIP, primary screen, biochemical, NeuroSMM set, 635/667 nm fluorescence (AID 1119).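 Also: probe is the protein aXip251-270 applied at 1 µg/mL to compound-printed slides; binding of probe to printed compounds measured as 667 nm fluorescence plus signal to noise.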 Particulars: higher = more signal, called active from +8 up or from −8 down.
A short description of experiment [3]: small-molecule binders of probe aNOTCH3, primary screen, biochemical, small-molecule microarray, 635/667 nm fluorescence (AID 1120).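 Also: probe is a biotin-tagged antibody raised against NOTCH3 rather than NOTCH3 protein; score merges spot fluorescence near 667 nm with spot signal to noise.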 Particulars: higher = more signal.
Experiment [4] is described as follows: small-molecule binders of probe aNOTCH2, primary screen, biochemical, small-molecule microarray, 635/667 nm fluorescence (AID 1121).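 Also: score merges feature fluorescence read at 667 nm with its signal to noise.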 The settings on record: higher = more signal.
Experiment [5] concerns the target Carbonic anhydrase 2 (Homo sapiens) (UniProt P00918). In words: CAII small-molecule binders, profiling panel, biochemical, small-molecule microarray, Alexa647-labelled CAII (AID 1122). The settings on record: CAII-A647 binding fluorescence, higher = more signal.
Experiment [6] in a line: COS7 lysate on small-molecule microarray, probe aHis, 635 nm (AID 1123).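 Also: z-score combines 667nm fluorescence intensity with signal-to-noise per printed compound spot.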 Particulars: COS7 cell lysate, fluorescence, higher = more signal.
Experiment [7] in a line: compound binding in COS7 lysate, probe aLAP1, primary screen, cell lysate, small-molecule microarray (AID 1124).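 Also: lysate comes from COS7 cells expressing LAP1 and is applied at 0.3 µg/mL; score merges spot fluorescence near 667 nm with signal-to-noise over triplicate slides.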 The settings on record: probe aLAP1, fluorescence, higher = more signal.
Experiment [8] relates to Sam68 (KHDRBS1). In words: Sam68 small-molecule binders, primary screen, biochemical, small-molecule microarray, 635 nm fluorescence (AID 1125).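 Also: score merges 667 nm channel intensity with signal to noise over triplicate slides.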 Particulars: small-molecule microarray binding, higher = more signal.
Experiment [9] relates to Chordin-like protein 2 (CHRDL2). As to the kind of experiment: CHRDL2 small-molecule binders, primary screen, biochemical, small-molecule microarray, 635 nm fluorescence (AID 1126).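 Also: printed compound slides probed with Chrdl2 protein at 4 µg/mL for 1 h at 4 C; score merges 667 nm emission intensity with signal to noise over three replicate slides.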 Particulars: small-molecule microarray binding, fluorescence 635 nm; higher = more signal.
For experiment [10], the target named is Concanavalin-A (Canavalia ensiformis) (UniProt P02866). As to the kind of experiment: ConA small-molecule binders, primary screen, artefact control for SMM control protein annotation, biochemical, small-molecule microarray, Alexa647 label, 635 nm (AID 1127).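 Also: z combines 667 nm emission intensity with signal-to-noise across three replicate slides.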 The settings on record: ConA-A647 binding fluorescence, higher = more signal.
Experiment [11] in a line: anti-His antibody binders, primary screen, artefact control for SMM control protein annotation, biochemical, small-molecule microarray, 635 nm fluorescence (AID 1128).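 Also: score merges feature fluorescence with signal-to-noise for each printed compound spot.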 The settings on record: anti-His Alexa647 antibody binding, higher = more signal.
Experiment [12] deals with Human papillomavirus type 1a E7 protein (residues 1-88). In words: HPV1a E7 small-molecule binders, primary screen, biochemical, small-molecule microarray, residues 1-88, 635 nm (AID 1129). The settings on record: small-molecule microarray binding, fluorescence 635 nm; higher = more signal.
In experiment [13] the target is Focal adhesion kinase 1 (Homo sapiens) (UniProt Q05397). In words: small-molecule microarray binders of FAK, primary screen, biochemical, 635/667 nm fluorescence, BSA, DTT (AID 1130).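 Also: composite of spot emission at 667 nm and signal to noise over triplicate slides.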 The settings on record: PTK2 binding, 635 nm fluorescence, higher = more signal.
Experiment [14] deals with Fibrinogen (Alexa647-labelled). In words: fibrinogen binders on compound microarrays, profiling panel, artefact control for SMM control-protein annotation, biochemical, small-molecule microarray, 635/667 nm fluorescence (AID 1131).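 Also: z-score merges 667 nm fluorescence with per-spot signal-to-noise over triplicate slides.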 Particulars: fibrinogen-A647 binding fluorescence, higher = more signal.
In experiment [15] the target is Follistatin (Homo sapiens) (UniProt P19883). In words: follistatin binders on small-molecule microarrays, primary screen, biochemical, small-molecule microarray, 635/667 nm fluorescence (AID 1132). Particulars: FST binding, 635 nm fluorescence, higher = more signal.
The target of experiment [16] is Fibroblast growth factor 2 (Homo sapiens) (UniProt P09038). In words: FGF2 binders on small-molecule microarrays, primary screen, biochemical, small-molecule microarray, 635/667 nm fluorescence (AID 1133). Particulars: small-molecule microarray binding, FGF2, fluorescence 635/667; higher = more signal.
Experiment [17] can be described thus: mitochondrial membrane potential change in A549 cells, profiling panel, cell-based, JC-1 fluorescence, basal, 24 h, 100 nL (AID 1138).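 Also: A549 lung adenocarcinoma cells under basal conditions with no added stimulus; test concentration not given here.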 The settings on record: higher = more signal.
Experiment [18] deals with Lefty1. In words: Lefty1 binders on small-molecule microarrays, primary screen, biochemical, small-molecule microarray, 635/667 nm fluorescence (AID 1139). The settings on record: small-molecule microarray binding, fluorescence 635/667; higher = more signal.
For experiment [19], the system named is wheat germ agglutinin (Triticum aestivum), Alexa647-labelled. In words: wheat germ agglutinin binders on compound microarrays, profiling panel, artefact control for SMM control-protein annotation, biochemical, small-molecule microarray, 635/667 nm fluorescence (AID 1140).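 Also: score merges 667 nm feature emission with signal to noise over triplicate slides.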 Particulars: WGA-A647 binding, 635 nm fluorescence, higher = more signal.
The target in experiment [20] is Luciferin 4-monooxygenase (Photinus pyralis) (UniProt P08659). In words: firefly luciferase enzyme inhibitors, primary screen, biochemical, luminescence, purified enzyme, 2006 set (AID 1141).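 Also: cell-free assay with purified firefly luciferase at 100 ng per well in PBS; test concentration not given here.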 Particulars: SteadyGlo luminescence, 30 min, higher = more signal, called active from +8 up or from −8 down.

The source made the active and inactive calls.

Sequence of Fibroblast growth factor 2 (Homo sapiens) (P09038 whole entry, looked up): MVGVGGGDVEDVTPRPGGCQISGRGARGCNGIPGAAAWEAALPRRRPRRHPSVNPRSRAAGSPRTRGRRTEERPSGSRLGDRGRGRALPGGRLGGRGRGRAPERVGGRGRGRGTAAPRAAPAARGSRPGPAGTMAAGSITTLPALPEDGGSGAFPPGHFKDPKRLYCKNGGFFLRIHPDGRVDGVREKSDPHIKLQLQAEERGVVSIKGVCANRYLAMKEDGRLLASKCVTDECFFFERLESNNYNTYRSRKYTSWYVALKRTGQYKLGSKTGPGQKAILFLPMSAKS
Sequence of Concanavalin-A (Canavalia ensiformis) (P02866 whole entry, looked up): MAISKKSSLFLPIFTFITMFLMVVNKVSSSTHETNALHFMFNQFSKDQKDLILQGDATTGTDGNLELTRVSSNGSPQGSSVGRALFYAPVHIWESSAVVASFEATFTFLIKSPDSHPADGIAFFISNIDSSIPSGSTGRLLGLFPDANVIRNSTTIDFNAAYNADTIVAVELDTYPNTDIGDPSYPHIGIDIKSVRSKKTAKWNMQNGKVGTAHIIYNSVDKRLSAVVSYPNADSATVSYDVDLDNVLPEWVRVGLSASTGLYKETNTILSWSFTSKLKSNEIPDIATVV
Sequence of Focal adhesion kinase 1 (Homo sapiens) (Q05397 whole entry, looked up): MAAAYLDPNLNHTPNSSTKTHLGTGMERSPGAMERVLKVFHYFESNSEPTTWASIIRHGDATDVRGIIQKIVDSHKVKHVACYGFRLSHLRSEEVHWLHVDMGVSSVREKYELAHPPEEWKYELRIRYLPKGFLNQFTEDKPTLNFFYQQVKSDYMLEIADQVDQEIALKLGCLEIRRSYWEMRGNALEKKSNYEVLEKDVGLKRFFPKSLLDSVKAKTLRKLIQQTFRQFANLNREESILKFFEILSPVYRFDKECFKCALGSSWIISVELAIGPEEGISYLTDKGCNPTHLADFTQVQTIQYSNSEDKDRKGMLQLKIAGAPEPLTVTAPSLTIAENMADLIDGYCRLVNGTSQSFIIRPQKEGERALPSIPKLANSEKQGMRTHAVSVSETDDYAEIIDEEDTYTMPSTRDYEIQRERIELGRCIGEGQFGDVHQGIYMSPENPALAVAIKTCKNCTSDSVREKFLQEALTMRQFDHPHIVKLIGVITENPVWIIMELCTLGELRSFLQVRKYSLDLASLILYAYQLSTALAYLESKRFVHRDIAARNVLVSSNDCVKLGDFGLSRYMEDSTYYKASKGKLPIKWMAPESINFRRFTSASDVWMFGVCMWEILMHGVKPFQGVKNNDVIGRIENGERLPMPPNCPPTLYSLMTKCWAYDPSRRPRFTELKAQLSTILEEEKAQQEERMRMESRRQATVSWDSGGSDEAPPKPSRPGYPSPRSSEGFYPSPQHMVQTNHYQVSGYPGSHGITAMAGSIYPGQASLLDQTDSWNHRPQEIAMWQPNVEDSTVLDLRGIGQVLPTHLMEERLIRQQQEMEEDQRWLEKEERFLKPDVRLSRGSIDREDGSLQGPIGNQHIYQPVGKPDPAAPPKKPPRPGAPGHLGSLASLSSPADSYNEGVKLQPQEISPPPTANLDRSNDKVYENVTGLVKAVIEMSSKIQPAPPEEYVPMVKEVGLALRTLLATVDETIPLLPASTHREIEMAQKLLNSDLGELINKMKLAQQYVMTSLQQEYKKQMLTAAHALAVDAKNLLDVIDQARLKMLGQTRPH
Sequence of Albumin (Bos taurus) (P02769 whole entry, looked up): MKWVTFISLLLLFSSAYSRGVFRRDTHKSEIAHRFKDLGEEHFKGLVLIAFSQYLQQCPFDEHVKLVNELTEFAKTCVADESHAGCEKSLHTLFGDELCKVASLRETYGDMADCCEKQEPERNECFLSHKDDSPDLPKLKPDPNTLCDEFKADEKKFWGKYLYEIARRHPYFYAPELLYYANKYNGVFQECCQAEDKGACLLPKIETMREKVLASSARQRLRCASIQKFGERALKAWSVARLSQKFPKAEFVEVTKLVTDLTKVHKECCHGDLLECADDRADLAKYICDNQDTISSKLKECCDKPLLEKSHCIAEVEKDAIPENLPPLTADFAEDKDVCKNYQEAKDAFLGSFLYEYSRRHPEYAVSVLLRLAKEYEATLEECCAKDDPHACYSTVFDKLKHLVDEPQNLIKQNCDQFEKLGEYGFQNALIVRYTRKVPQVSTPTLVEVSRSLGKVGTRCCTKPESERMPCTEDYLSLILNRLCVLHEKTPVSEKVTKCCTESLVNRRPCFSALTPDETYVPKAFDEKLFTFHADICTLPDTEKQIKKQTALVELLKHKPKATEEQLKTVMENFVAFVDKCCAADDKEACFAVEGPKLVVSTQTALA
Sequence of Luciferin 4-monooxygenase (Photinus pyralis) (P08659 whole entry, looked up): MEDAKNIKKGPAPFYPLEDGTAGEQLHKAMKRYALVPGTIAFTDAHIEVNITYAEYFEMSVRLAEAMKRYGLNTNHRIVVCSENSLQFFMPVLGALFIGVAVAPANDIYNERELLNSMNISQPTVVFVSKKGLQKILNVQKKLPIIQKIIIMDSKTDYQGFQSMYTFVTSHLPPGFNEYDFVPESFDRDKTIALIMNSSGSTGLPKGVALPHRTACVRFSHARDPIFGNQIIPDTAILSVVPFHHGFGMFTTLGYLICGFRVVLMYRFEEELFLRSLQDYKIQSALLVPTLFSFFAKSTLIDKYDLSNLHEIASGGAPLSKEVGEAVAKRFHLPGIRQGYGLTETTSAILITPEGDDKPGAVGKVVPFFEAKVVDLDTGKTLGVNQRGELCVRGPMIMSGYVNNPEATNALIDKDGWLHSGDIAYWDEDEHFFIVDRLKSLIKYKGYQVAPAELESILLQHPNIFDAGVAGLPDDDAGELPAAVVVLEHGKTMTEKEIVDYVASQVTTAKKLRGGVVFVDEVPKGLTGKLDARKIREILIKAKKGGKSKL
Sequence of Follistatin (Homo sapiens) (P19883 whole entry, looked up): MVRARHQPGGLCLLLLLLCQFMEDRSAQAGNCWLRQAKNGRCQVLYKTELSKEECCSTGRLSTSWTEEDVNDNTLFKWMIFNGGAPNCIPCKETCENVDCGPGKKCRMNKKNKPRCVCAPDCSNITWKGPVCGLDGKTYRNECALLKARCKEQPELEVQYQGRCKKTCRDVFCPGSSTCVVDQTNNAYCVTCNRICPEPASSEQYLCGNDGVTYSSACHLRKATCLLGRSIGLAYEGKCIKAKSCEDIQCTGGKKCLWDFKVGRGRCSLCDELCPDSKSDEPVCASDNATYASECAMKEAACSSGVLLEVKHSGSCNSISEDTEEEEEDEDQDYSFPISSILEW

As for `CCOC(=O)C[C@H]1[C@H](OC(=O)Cc2ccc3c(c2)OCO3)[C@@H](NC(=O)c2ccc3ccccc3n2)c2cc(OCCCO)ccc2N1C(=O)c1ccc2ccccc2n1`, the composite z-score was 0.208 in experiment [1]; -0.0646 in [3]; -0.135 in [4]; 0.371 in experiment [5]; 0.986 in experiment [6]; 0.171 in [7]. Also, the composite z-score in [8] is 0.796; in experiment [9], 0.0741; in experiment [10], 1.07; in [11], 0.267; in experiment [12] it was 0.496; in experiment [13] it was 0.629. The composite z-score in experiment [14] is 0.913; in [15] it was 0.497; in [16] it was 0.13; in experiment [18], 0.37; in [19] it was 0.754. For the same molecule, the composite Z-score in experiment [2] was -0.0069 (inactive). Besides, the z-score was 3.18 in [17] and -1.83 (inactive) in experiment [20].
Turning to `C=CCN1C(=O)[C@]2(CCS(=O)(=O)c3ccccc3)N=C(c3ccc(OCCCO)cc3)O[C@@H]2c2ccccc21`, the composite z-score in experiment [1] was 0.8; in experiment [3], 0.177; in experiment [4], -0.112; in experiment [5] it was 0.594; in experiment [6], 3.23; in [7], 1.31. In addition, the composite z-score in experiment [8] amounted to 1.31; in experiment [9], 1; in experiment [10], 1.17; in experiment [11] it was 2.73; in [12], 1.23; in [13] it was 1.29. The composite z-score came out at 0.891 in experiment [14]; 1.31 in experiment [15]; 1.47 in experiment [16]; 0.825 in experiment [18]; 1.19 in [19]. For the same molecule, the composite Z-score in experiment [2] was -0.0072 (inactive). The z-score is 1.3 in experiment [17] and -2.23 (inactive) in [20].
With `[N-]=[N+]=NCc1ccccc1[C@H]1OC(c2ccc(OCCCO)cc2)=N[C@@]1(Cc1ccccc1N=[N+]=[N-])C(=O)NCC(O)CO` (stereo not given in full), the composite z-score in experiment [1] is 0.992; in [3], 0.483; in [4], -0.0859; in experiment [5], 0.7; in [6], 1.8; in [7] it was 0.0939. Further, the composite z-score in experiment [8] is 1.3; in experiment [9] it was -0.603; in experiment [10], 1.09; in experiment [11], 0.363; in [12], 1.22; in experiment [13], 0.566. Also, the composite z-score in [14] is 0.711; in [15], 1.13; in experiment [16], -0.401; in [18], 0.194; in experiment [19], 1.12. For the same molecule, the composite Z-score in experiment [2] is 0.095 (inactive). The z-score in experiment [17] was 0.118; in experiment [20] it was -2.09 (inactive).
With `[N-]=[N+]=NCc1ccccc1[C@@H]1OC(c2ccc(OCCCO)cc2)=N[C@]1(CCS(=O)(=O)c1ccccc1)C(=O)O`, the composite z-score in experiment [1] was 0.951; in experiment [3], 0.0311; in [4], -0.0145; in experiment [5], 0.786; in [6] it was 1.6; in experiment [7] it was 0.0649. For the same molecule, the composite z-score in experiment [8] is 0.585; in experiment [9], -1.92; in experiment [10], 0.448; in experiment [11], 0.843; in experiment [12], 0.843; in experiment [13], 0.809. Moreover, the composite z-score in experiment [14] was 0.839; in experiment [15], 0.0575; in experiment [16], -0.517; in [18], 0.381; in experiment [19] it was 1.17. For the same molecule, in experiment [2], the composite Z-score was 0.0313 (inactive). The z-score is -0.586 in experiment [17] and -5.21 (inactive) in experiment [20].
On to `O=C1C2C=CC(C(O)c3cccc(O)c3)N(Nc3ccc([N+](=O)[O-])cc3)C2C(=O)N1c1ccccc1` (stereo not given), for which the composite z-score in experiment [1] is 0.477; in [3], 0.0116; in experiment [4] it was -0.0703; in experiment [5], 0.788; in experiment [6] it was 0.762; in experiment [7], 0.153. The composite z-score is 0.821 in [8]; -0.264 in [9]; 0.41 in experiment [10]; 1.18 in experiment [11]; 0.785 in [12]; 0.264 in experiment [13]. The composite z-score in [14] amounted to 0.578; in experiment [15], 0.418; in experiment [16], 0.526; in experiment [18], 0.292; in experiment [19], 0.0289. In addition, the composite Z-score in [2] was -0.335 (inactive). For the same molecule, the z-score was -1.15 in experiment [17] and 0.931 (inactive) in experiment [20].
In the case of `COCCOC(=O)N1C(=O)[C@@]2(c3cc(C#CCCO)ccc31)[C@H](c1ccc(OCCO)cc1)N1[C@H](c3ccccc3)[C@H](c3ccccc3)OC(=O)[C@H]1[C@@H]2C(=O)Nc1nc2ccccc2s1`, the composite z-score in experiment [1] turned out to be 0.648; in experiment [3], 0.0556; in [4], 0.02; in experiment [5], 0.406; in [6], 0.556; in experiment [7], 0.559. For the same molecule, the composite z-score in [8] came out at 1.31; in experiment [9] it was 0.27; in experiment [10], 1.13; in experiment [11] it was 0.872; in experiment [12], 1.15; in [13], 0.479. Also, the composite z-score is 0.817 in [14]; 1.32 in experiment [15]; 0.759 in experiment [16]; 1.41 in experiment [18]; 1.13 in experiment [19]. For the same molecule, the composite Z-score in experiment [2] is -0.22 (inactive). Moreover, the figures for the z-score in experiment [17] and in experiment [20] were -2.37 and -2.18 (inactive), respectively.
